# Compound activity from PubChem BioAssay.
# A selection: hits, their analogues and other compounds. The true share with any hit is near 2.4%.
# Mcl1 Noxa PPI: disrupts binding of human Mcl-1 to Noxa peptide; Q07820; TR-FRET Mcl-1/Noxa peptide binding, 2 h; inhibition, % at 21.7 µM; 220,000 compounds, 1.5% hits; AID 1022;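 active means compounds that cut the protein-peptide binding signal by more than 50% relative to plate controls in a single-dose test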;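 further: His-tagged Mcl-1 with rhodamine Noxa BH3 peptide and terbium anti-His antibody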
# Target sequence (Q07820 whole entry, looked up): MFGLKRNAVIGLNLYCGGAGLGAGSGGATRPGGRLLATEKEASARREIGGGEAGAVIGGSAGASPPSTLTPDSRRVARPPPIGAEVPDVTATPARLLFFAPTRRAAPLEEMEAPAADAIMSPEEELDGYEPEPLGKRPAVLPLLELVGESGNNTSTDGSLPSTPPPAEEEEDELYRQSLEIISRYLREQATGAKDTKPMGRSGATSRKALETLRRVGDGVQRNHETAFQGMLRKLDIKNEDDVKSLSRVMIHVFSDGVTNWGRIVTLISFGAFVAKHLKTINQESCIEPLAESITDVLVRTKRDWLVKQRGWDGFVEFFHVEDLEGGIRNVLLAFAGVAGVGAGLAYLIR
# Bim-Mcl-1: disrupts Bim peptide binding to human Mcl-1 | Q07820 | Bead-based flow cytometry, Bim peptide-Mcl-1 binding | inhibition, % at 10 µM | 190,000 compounds, 0.1% hits | AID 1009; in the data active means inhibition above about 40%
# MCL1-BIM inh: inhibitors of human MCL1 binding to BIM-BH3 peptide. inhibition, % at 10.9 µM. AID 2057. Q07820. 320,000 compounds, 0.68% hits. GST-MCL1 / FITC-Bim-BH3 fluorescence polarization;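 active means inhibition above the mean inhibition of all tested compounds plus 3 SD, set per campaign, cut at about 40% in these data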;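 further: higher means more loss of mP so more displacement of Bim peptide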
# zVAD death inh: blocks zVAD induced death of L929 cells; L929 zVAD necroptosis rescue, ATP luminescence, 24 h; with zVAD 60 µM; viability rescue, % at 10 µM; 220,000 compounds, 0.38% hits;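 active means activation, scaled between plate controls, above about 75%, limit read from the data; inactive means activation under that limit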
# Mcl1 Bid PPI: Mcl-1/Bid interaction inhibition. AID 1021. inhibition, % at 21.7 µM. TR-FRET Mcl-1/Bid-Dy647 peptide binding, 1536-well. 220,000 compounds, 0.97% hits;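 active means compounds that cut the binding signal by more than half at the single screening dose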;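 further: His-tagged Mcl-1 with europium anti-His antibody binding Bid BH3 peptide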
# TNF death inh: TNF-alpha cell death inhibition in Jurkat FADD-/- cells; Jurkat FADD-/- TNF necroptosis rescue, ATP luminescence, 24 h; 0 = TNF only, 100 = no-TNF cells; activation (protection from cell death), % at 10 µM; 220,000 compounds, 0.068% hits; AID 463075;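 active means activation, meaning protection from cell death, of at least 50% relative to plate controls; inactive means activation below 50%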;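 further: necroptosis triggered by 40 ng/mL TNF-alpha added together with compound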
# A number is an active result; n = inactive; x = no result given.
SMILES,Mcl1 Noxa PPI,Bim-Mcl-1,MCL1-BIM inh,zVAD death inh,Mcl1 Bid PPI,TNF death inh
COc1cc(/C=N/NC(=O)c2cc(-c3ccc4c(c3)OCO4)n[nH]2)ccc1O,54.9,n,n,n,n,n
O=[N+]([O-])c1ccc(N/N=C/c2cccc(O)c2O)c(S(=O)(=O)N2CCOCC2)c1,n,n,n,n,n,n
CCN(CC)CC(C)OC(=O)c1cc(OC)c(OC)c(OC)c1 (stereo not drawn),n,n,n,n,51,n
COc1ccc(-c2cnc(N)nc2-c2ccc(OCc3ccccc3)cc2O)cc1,n,x,n,n,n,n
O=C(O)C1C2CCC(O2)C1C(=O)Nc1ccc(Br)cc1F (stereo not drawn),x,x,n,x,x,x
CCCC1Oc2ccccc2C(=O)N(CC(=O)c2ccc3c(c2)OCCO3)C1=O (stereo not drawn),x,x,n,x,x,x
Clc1ccc(OCCCNCc2ccccc2)c(Br)c1,n,n,n,n,70,n
O=[N+]([O-])c1cc(Cl)cc(/C=N\Nc2ccccn2)c1O,n,n,n,n,73.0,n
COc1ccc(N2C(=NC(=O)c3ccc(Br)cc3)SC3CS(=O)(=O)CC32)cc1 (stereo not drawn),x,x,n,x,x,x
CNc1sc(C(=O)c2ccc(F)cc2)c(N)c1-c1nc2ccccc2s1,92,n,n,n,n,n
COCCNC(=O)C(c1ccc(C)cc1)N(Cc1ccco1)C(=O)CCC(=O)Nc1ccccn1 (stereo not drawn),x,x,n,x,x,x
CC(=O)n1cc(Nc2ccc([N+](=O)[O-])cc2)c2ccccc21,65,n,n,n,n,n
Cc1ccc(O)c(NC2=C(Cl)C(=O)N(Cc3ccccc3)C2=O)c1,88,n,x,n,56,n
COc1ccc(C(=O)NCc2nnc(SCC(=O)N3CCCCC3)o2)cc1OC,n,n,n,n,83,n
COCCNC(=O)c1c(N)n(CCC2=CCCCC2)c2nc3ccccc3nc12,n,n,52,n,n,n
COCCCn1c(=O)/c(=C\c2ccccc2OC(F)F)s/c1=C(/C#N)C(=O)NC(C)C,n,n,n,n,n,n
O=C(CCNS(=O)(=O)c1ccc2c(c1)CCC(=O)N2)NCc1ccc2c(c1)OCO2,n,n,n,n,n,n
Cc1cc(C)c(S(=O)(=O)/N=C2/C=C(SCC(=O)O)C(=O)c3ccccc32)cc1C,86.6,n,x,n,n,n
O=C(NC1CCCCCC1)C(Cc1ccccc1)n1cccc1 (stereo not drawn),n,x,n,n,n,n
O=C(Cc1c(Cl)cccc1Cl)Nc1ccc(S(=O)(=O)Nc2ncccn2)cc1,x,x,n,x,x,x
CCOc1ccc(S(=O)(=O)N2CCCC(C(=O)NCC3CCCO3)C2)cc1Cl (stereo not drawn),x,x,n,x,x,x
Cn1cc(/C=N/NC(=O)c2cccc([N+](=O)[O-])c2)c2ccccc21,n,n,n,n,n,n
O=c1c2c(nc3cc(-c4ccccc4)[nH]n13)CCS2,60.5,n,n,n,n,n
O=C(NCc1cccnc1)/C(=C/c1ccc(-c2cccc(Cl)c2)o1)S(=O)(=O)c1ccccc1,n,n,n,n,56.9,n
O=C(O)CN1C(=O)/C(=C\c2cn(-c3ccccc3)nc2-c2ccccc2)SC1=S,x,x,n,x,x,x
SMILES,Mcl1 Noxa PPI,Bim-Mcl-1,MCL1-BIM inh,zVAD death inh,Mcl1 Bid PPI,TNF death inh
N/C(=N\OC(=O)CCCc1ccccc1)c1ccccc1Cl,x,x,n,x,x,x
CN(Cc1ccccc1)C(=O)c1[nH]cnc1C(=O)Nc1ccon1,x,x,n,x,x,x
Cc1ccc(S(=O)(=O)N(CC(=O)NCC2CCCO2)Cc2cccc(C)c2)cc1 (stereo not drawn),x,x,n,x,x,x
COc1ccc(/C=C(\C#N)C(=O)Nc2cc(C)c(Cl)cc2OC)cc1O,71,x,n,n,n,n
CC1(C)CC(=O)C/C(=N\NC(=S)NCc2ccccc2)C1,n,n,n,n,n,n
O=C1CCc2cc(S(=O)(=O)NCCCC(=O)N3CCN(Cc4ccc5c(c4)OCO5)CC3)ccc2N1,n,40,n,n,n,n
CCCOc1cccc(CN2CCCCC2c2cccnc2)c1 (stereo not drawn),n,n,n,n,70,n
COc1ccccc1CNC(=O)C1Cc2cc(S(=O)(=O)N3CCCCC3)ccc2N1C(C)=O (stereo not drawn),x,x,n,x,x,x
O=C(NCCCN1CCCC1=O)NC1CCCCC1,n,54.0,n,n,n,n
CCN(CC)S(=O)(=O)c1ccc(N2CCCC2)c(NC(=O)C2CSC3(C)CCC(=O)N23)c1 (stereo not drawn),x,x,n,x,x,x
Cc1ccc(S(=O)(=O)N2CCN(C(=O)c3ccc4ccccc4n3)CC2)c(C)c1,x,x,n,x,x,x
Cc1cccc(C)c1NC(=O)CNC(=O)c1cccc(S(=O)(=O)NCc2cccs2)c1,x,x,n,x,x,x
CCCCCCNC(=O)N[C@H](C(=O)NCCC[C@H]1CN2C(=NC[C@H]2C)N1CCC(c1ccccc1)c1ccccc1)C(C)O (stereo partly drawn),n,x,n,n,n,n
Cc1ccc(S(=O)(=O)Nc2ccnc3ccccc23)cc1,n,n,n,n,63,n
COc1ccc(OCC(=O)Nc2ccccc2-c2ccccc2)cc1,n,n,n,n,n,n
Nc1ccc(N2CCN(c3ccc(F)cc3)CC2)cc1,61,n,n,n,n,n
Cc1cc(C(=O)COC(=O)c2ccc(Cl)c(S(N)(=O)=O)c2)c(C)n1C1CC1,x,x,n,x,x,x
O=C(/C=C/c1ccco1)NCC1OCCc2ccccc21 (stereo not drawn),62.0,x,n,n,n,n
O=C1OCCN1C(=O)[C@H]1[C@H](c2ccc(F)cc2)C(c2ccc(F)cc2)=NN1c1ccccc1,n,60,n,n,n,n
CCOc1ccccc1C(=O)Nc1nnc(SCC(=O)Nc2cc(C)on2)s1,n,n,n,n,n,n
CCc1ccccc1NS(=O)(=O)c1ccc2[nH]cc(C(=O)NCC3CCCO3)c(=O)c2c1 (stereo not drawn),72,n,n,n,59,n
COc1cc(/C=N/NC(=O)c2cccc([N+](=O)[O-])c2)cc(OC)c1O,67,n,n,n,n,n
O=C(c1cc(-c2ccccc2O)on1)N1CCc2ccccc2C1,n,n,n,n,n,n
Oc1c(Cl)cc(CN2CCOCC2)c2cccnc12,x,x,n,x,x,x
O=[N+]([O-])c1ccccc1N/N=C/c1cccc(O)c1O,54,x,n,n,n,n
CCN(CC)c1ccc2cc(C(N)=O)c(=N)oc2c1,n,n,n,n,n,n
